Laboratory results reported in PubChem BioAssay AID1159580 (chemical genetic matrix, 2015).
The whole screen tested about 5,500 compounds, of which about 2,000 (36%) were called active. Inconclusive results (about 18%) are left out. Cut-off read from the data, not from the text of the source: active = normalized growth mostly below about 0.91 (no sharp cut-off); inconclusive = no clear call, values can overlap the other calls; inactive = mostly above about 0.92. The list shows a part of the results.

Experiment: chemical genetic growth profiling, strain panel (AID 1159580);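 note: tested at 20 µM; growth read once vehicle control cultures reached saturation at 30 °C; 1 = growth at the plate median or of vehicle wells; lower values mean less growth of the strain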
Details: growth OD

Measured: normalized growth

O=C(/C=C/c1ccc(O)c(O)c1)O[C@@H]1C[C@](O)(C(=O)O)C[C@@H](O)[C@H]1O
inactive: S. cerevisiae deletion strains, locus YKL009W, strain mrt4, active compounds read low 1.04 | S. cerevisiae deletion strains, locus YKL068W, active compounds read low 1.01 | S. cerevisiae deletion strains, locus YKL085W, strain MDH1 (second series), active compounds read low 1 | S. cerevisiae deletion strains, locus YKL085W, strain MDH1, active compounds read low 1 | S. cerevisiae deletion strains, locus YKL160W, strain elf1, active compounds read low 1.03 | S. cerevisiae deletion strains, locus YKR001C, strain vps1, active compounds read low 1.03 | S. cerevisiae deletion strains, locus YKR026C, strain gcn3, active compounds read low 0.973 | S. cerevisiae deletion strains, locus YKR091W, strain srl3, active compounds read low 0.992 | S. cerevisiae deletion strains, locus YLL001W, strain dnm1, active compounds read low 0.99 | S. cerevisiae deletion strains, locus YLL026W, active compounds read low 0.985 | S. cerevisiae deletion strains, locus YLL041C, strain sdh2, active compounds read low 0.974 | S. cerevisiae deletion strains, locus YLR027C, strain aat2, active compounds read low 0.999 | S. cerevisiae deletion strains, locus YLR039C, strain RIC1, active compounds read low 1.05 | S. cerevisiae deletion strains, locus YLR058C, strain SHM2, active compounds read low 1.01 | S. cerevisiae deletion strains, locus YLR102C, strain apc9, active compounds read low 1.01 | S. cerevisiae deletion strains, locus YLR113W, strain HOG1, active compounds read low 1 | S. cerevisiae deletion strains, locus YLR221C, strain rsa3, active compounds read low 0.972 | S. cerevisiae deletion strains, locus YLR258W, strain gsy2, active compounds read low 0.985 | S. cerevisiae deletion strains, locus YLR262C, strain YPT6 (second series), active compounds read low 0.996 | S. cerevisiae deletion strains, locus YLR262C, strain YPT6, active compounds read low 1.11 | S. cerevisiae deletion strains, locus YLR268W, strain sec22, active compounds read low 1.05 | S. cerevisiae deletion strains, locus YLR320W, strain mms22, active compounds read low 0.969 | S. cerevisiae deletion strains, locus YLR330W, strain CHS5, active compounds read low 1.01 | S. cerevisiae deletion strains, locus YLR342W, strain FKS1 (second series), active compounds read low 0.998 | S. cerevisiae deletion strains, locus YLR342W, strain FKS1, active compounds read low 0.988 | S. cerevisiae deletion strains, locus YLR357W, strain rsc2, active compounds read low 1 | S. cerevisiae deletion strains, locus YLR370C, strain arc18, active compounds read low 0.986 | S. cerevisiae deletion strains, locus YLR371W, strain rom2, active compounds read low 1.01 | S. cerevisiae deletion strains, locus YLR384C, strain iki3, active compounds read low 0.96 | S. cerevisiae deletion strains, locus YLR418C, strain cdc73, active compounds read low 0.992 | S. cerevisiae deletion strains, locus YML016C, strain PPZ1, active compounds read low 1 | S. cerevisiae deletion strains, locus YML032C, strain rad52, active compounds read low 0.999 | S. cerevisiae deletion strains, locus YML120C, strain ndi1, active compounds read low 0.993 | S. cerevisiae deletion strains, locus YML124C, strain tub3, active compounds read low 1.01 | S. cerevisiae deletion strains, locus YMR058W, strain fet3, active compounds read low 0.978 | S. cerevisiae deletion strains, locus YMR078C, strain ctf18, active compounds read low 1.02 | S. cerevisiae deletion strains, locus YMR125W, strain sto1, active compounds read low 0.99 | S. cerevisiae deletion strains, locus YMR129W, active compounds read low 0.991 | S. cerevisiae deletion strains, locus YMR205C, strain PFK2, active compounds read low 1.03 | S. cerevisiae deletion strains, locus YMR223W, strain ubp8, active compounds read low 1 | S. cerevisiae deletion strains, locus YMR231W, strain pep5, active compounds read low 0.971 | S. cerevisiae deletion strains, locus YMR263W, strain SAP30, active compounds read low 1.01 | S. cerevisiae deletion strains, locus YMR307W, strain GAS1, active compounds read low 0.959 | S. cerevisiae deletion strains, locus YNL067W, strain RPL9B, active compounds read low 1.04 | S. cerevisiae deletion strains, locus YNL071W, strain lat1, active compounds read low 0.987 | S. cerevisiae deletion strains, locus YNL128W, strain TEP1, active compounds read low 1.04 | S. cerevisiae deletion strains, locus YNL153C, strain GIM3, active compounds read low 1.02 | S. cerevisiae deletion strains, locus YNL183C, strain NPR1, active compounds read low 0.957 | S. cerevisiae deletion strains, locus YNL209W, strain ssb2, active compounds read low 0.991 | S. cerevisiae deletion strains, locus YNL233W, strain BNI4, active compounds read low 1.02 | S. cerevisiae deletion strains, locus YNL248C, strain rpa49, active compounds read low 0.982 | S. cerevisiae deletion strains, locus YNL250W, strain rad50, active compounds read low 1.03 | S. cerevisiae deletion strains, locus YNL271C, strain bni1, active compounds read low 1.01 | S. cerevisiae deletion strains, locus YNL298W, strain CLA4, active compounds read low 1.02 | S. cerevisiae deletion strains, locus YNL307C, strain MCK1, active compounds read low 1.02 | S. cerevisiae deletion strains, locus YNL322C, strain KRE1 (second series), active compounds read low 0.976 | S. cerevisiae deletion strains, locus YNL322C, strain KRE1, active compounds read low 1 | S. cerevisiae deletion strains, locus YNR049C, strain mso1, active compounds read low 0.973 | S. cerevisiae deletion strains, locus YNR052C, strain pop2, active compounds read low 1.01 | S. cerevisiae deletion strains, locus YOL006C, strain TOP1, active compounds read low 1.15 | S. cerevisiae deletion strains, locus YOL012C, strain htz1 0.974 | S. cerevisiae deletion strains, locus YOL147C, strain pex11, active compounds read low 1.02 | S. cerevisiae deletion strains, locus YOR001W, strain rrp6, active compounds read low 0.925 | S. cerevisiae deletion strains, locus YOR061W, strain CKA2, active compounds read low 1.01 | S. cerevisiae deletion strains, locus YOR069W, strain VPS5, active compounds read low 1.01 | S. cerevisiae deletion strains, locus YOR070C, strain gyp1, active compounds read low 0.985 | S. cerevisiae deletion strains, locus YOR080W, strain dia2, active compounds read low 0.983 | S. cerevisiae deletion strains, locus YOR083W, strain WHI5, active compounds read low 1.04 | S. cerevisiae deletion strains, locus YOR106W, strain vam3, active compounds read low 1 | S. cerevisiae deletion strains, locus YOR136W, strain idh2, active compounds read low 1.03 | S. cerevisiae deletion strains, locus YOR144C, strain elg1, active compounds read low 1.01 | S. cerevisiae deletion strains, locus YOR184W, strain ser1, active compounds read low 1 | S. cerevisiae deletion strains, locus YOR231W, strain MKK1, active compounds read low 1.02 | S. cerevisiae deletion strains, locus YOR265W, strain rbl2, active compounds read low 0.999 | S. cerevisiae deletion strains, locus YOR270C, strain vph1, active compounds read low 0.924 | S. cerevisiae deletion strains, locus YOR290C, strain snf2, active compounds read low 1.01 | S. cerevisiae deletion strains, locus YOR316C, strain cot1, active compounds read low 1.02 | S. cerevisiae deletion strains, locus YPL051W, strain arl3, active compounds read low 0.999 | S. cerevisiae deletion strains, locus YPL055C, strain LGE1, active compounds read low 1.03 | S. cerevisiae deletion strains, locus YPL078C, strain atp4, active compounds read low 1.02 | S. cerevisiae deletion strains, locus YPL106C, strain sse1, active compounds read low 0.995 | S. cerevisiae deletion strains, locus YPL240C, strain hsp82, active compounds read low 0.969 | S. cerevisiae deletion strains, locus YPL256C, strain CLN2, active compounds read low 1.01 | S. cerevisiae deletion strains, locus YPR119W, strain clb2, active compounds read low 1.01 | S. cerevisiae deletion strains, locus YPR141C, strain kar3, active compounds read low 1.01 | S. cerevisiae deletion strains, locus YPR163C, strain tif3, active compounds read low 1.03 | S. cerevisiae deletion strains, locus YPR167C, strain met16, active compounds read low 1.01 | S. cerevisiae deletion strains, strain wtn01, active compounds read low 1.05 | S. cerevisiae strains, strain wild type, active compounds read low 1.01
